RAD52 inh: inhibitors of human RAD52 DNA annealing; recombinant RAD52 DNA annealing, FRET fluorescence; inhibition, % at 18.7 µM; 360,000 tested, 0.46% active; AID 651710;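 active = every replicate showing at least 50% inhibition; inconclusive = mean inhibition at least 50% but not in every replicate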
Target sequence (P43351 whole entry, looked up): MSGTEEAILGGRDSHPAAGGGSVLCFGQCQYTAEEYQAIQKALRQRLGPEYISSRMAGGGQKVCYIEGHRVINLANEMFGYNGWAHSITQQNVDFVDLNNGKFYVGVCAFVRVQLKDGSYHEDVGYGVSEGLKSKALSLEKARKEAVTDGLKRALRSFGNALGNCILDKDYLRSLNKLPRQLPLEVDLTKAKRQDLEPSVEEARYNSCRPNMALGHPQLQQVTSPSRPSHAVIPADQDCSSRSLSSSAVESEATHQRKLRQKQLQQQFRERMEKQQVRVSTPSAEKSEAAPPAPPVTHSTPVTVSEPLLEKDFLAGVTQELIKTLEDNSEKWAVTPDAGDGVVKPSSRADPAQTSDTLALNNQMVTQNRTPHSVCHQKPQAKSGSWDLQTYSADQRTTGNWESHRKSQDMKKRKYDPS
Casp6 inh: inhibitors of human caspase-6; purified caspase-6, Z-VEID-R110 cleavage fluorescence; 350,000 tested, 0.53% active; P55212; inhibition, % at 12.5 µM;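 active = mean inhibition across replicates at least about 35%, with every replicate also reaching that limit, limit read from the data; inconclusive = only one of the two criteria met; inactive = neither criterion met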
Target sequence (P55212 24-179 limits assumed): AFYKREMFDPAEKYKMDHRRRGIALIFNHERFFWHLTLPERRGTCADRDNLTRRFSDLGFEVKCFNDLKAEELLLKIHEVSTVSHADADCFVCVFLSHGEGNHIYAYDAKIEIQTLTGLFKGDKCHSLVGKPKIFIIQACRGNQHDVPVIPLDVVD
Target sequence (P55212 194-293 limits assumed): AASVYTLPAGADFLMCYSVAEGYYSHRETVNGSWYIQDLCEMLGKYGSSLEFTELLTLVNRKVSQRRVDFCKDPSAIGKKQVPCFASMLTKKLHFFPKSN
Glyco luc inh: N-linked glycosylation inhibition; D54 ERlucT glycosylation luciferase reporter, 24 h; percent of 100 nM tunicamycin response; reporter increase, % at 12.5 µM; 360,000 tested, 0.23% active;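 active = mean luciferase reporter signal, scaled so untreated is 0 and the glycosylation-blocking control 100, at or above a set limit in every replicate; inconclusive = mean reaches the limit but not every replicate does; inactive = mean below the limit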;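 also: luciferase carries N-glycosylation sites so blocking glycosylation raises the light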
RAD54 inh: inhibitors of human RAD54 branch migration; Q92698; RAD54 Holliday junction branch migration, FAM/BHQ fluorescence; inhibition, % at 10.4 µM; 360,000 tested, 0.14% active; AID 602329;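 active = mean normalized replicate activity at least 40 and at least half of replicates scoring 40 or more; inconclusive = only one of the two criteria met; inactive = mean below 40 and under half of replicates reaching 40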;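 also: inhibitors cause a drop in the FAM fluorescence signal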
MLL AF4-AF9 inh: inhibitors of human MLL-AF4/AF9 interaction; P42568; 350,000 tested, 0.47% active; inhibition, % at 10 µM; AlphaScreen, biotin-AF4 peptide binding to FLAG-AF9; AID 651704;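 active = every replicate reaching a set inhibition limit, whatever the replicate mean, cut at about 25% in these data; inconclusive = mean inhibition reaches that limit but some replicates miss it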
Of the large screens only hits and unclear results are named; the others gave an inactive call; ! = not active in a repeat. This is a sample that favours compounds with a hit; in the whole collection about 1.2% have one here.

COc1ccccc1CNc1nc(NCc2ccccc2F)c2sccc2n1	none (no result: RAD52 inh, Casp6 inh, MLL AF4-AF9 inh)
O=C(COc1ccc2c3c(c(=O)oc2c1)CCC3)NCCCN1CCOCC1	none
CCCN(C)C[C@H]1OCCCC[C@@H](C)Oc2ccc(NS(=O)(=O)c3ccccc3)cc2C(=O)N([C@@H](C)CO)C[C@H]1C	RAD52 inh 54 (no result: Glyco luc inh)
CCOC(=O)CSC1=C(C#N)C(c2ccc(C)o2)CC(=O)N1 (centres undefined)	MLL AF4-AF9 inh 29.8
COc1ccc(N(C(=O)c2snc(C(N)=O)c2N)C(C(=O)NC2CCCC2)c2ccco2)c(OC)c1 (centres undefined)	Casp6 inh 62.8
Cn1cnc(S(=O)(=O)N2CCCCN3[C@H](CO)[C@@H](c4ccc(-c5cccc(F)c5)cc4)[C@@H]3C2)c1	none (no result: Glyco luc inh)
Cc1nnc(N2C(=O)c3oc4ccccc4c(=O)c3C2c2ccco2)s1 (centres undefined)	Casp6 inh 38
COC(=O)c1cc(O)cc(OC)c1Oc1cc(C)cc(O)c1C(=O)O	Casp6 inh 42.6
CC(C)[N+]1=C2C=CC=CC=C2SC12C([N+](=O)[O-])=CC(=[N+]([O-])[O-])C=C2[N+](=O)[O-] (centres undefined)	MLL AF4-AF9 inh 28.9
CC(C)C#Cc1ccc2c(c1)O[C@@H](CN(C)C(=O)c1cccc(F)c1)[C@H](C)CN([C@H](C)CO)S2(=O)=O	none (no result: Glyco luc inh)
NC(=Nc1ccccc1)NC(=O)c1nc(Cl)c(N)nc1N	RAD54 inh inconclusive
CCOc1ccc(S(=O)(=O)Nc2ccc(C(=O)N/N=C/c3c(C)nn(-c4ccccc4)c3N3CCCC3)cc2)cc1	Casp6 inh 62.2 (no result: RAD54 inh)
Cc1noc(C)c1NC(=O)N(C)C[C@H]1Oc2c(NC(=O)Nc3ccc(C(F)(F)F)cc3)cccc2C(=O)N([C@H](C)CO)C[C@H]1C	none (no result: Glyco luc inh)
Cc1cccc(C=NNc2cc(C)c3cccc(C)c3n2)n1	MLL AF4-AF9 inh 25 (no result: Glyco luc inh, RAD54 inh)
CCOC(=O)C1=C(C)Nc2ccccc2N/C1=N\S(=O)(=O)c1cc(C(=O)O)ccc1Cl	Casp6 inh 36.6
COC/C=C/C1=CC2=CC(=O)C(C)(OC(=O)C3CCCC3)C(=O)C2=CO1 (centres undefined)	Casp6 inh 35.5 (no result: MLL AF4-AF9 inh)
Cc1noc(C)c1S(=O)(=O)Nc1ccc2c(c1)C(=O)N([C@@H](C)CO)C[C@@H](C)[C@@H](CN(C)S(=O)(=O)c1cccs1)OCCCC[C@@H](C)O2	none (no result: RAD52 inh, Casp6 inh, Glyco luc inh, MLL AF4-AF9 inh)
CN1C(=O)c2cc(NC(=O)C3CCC3)ccc2OC[C@H]2O[C@H](CC(=O)NCc3ccccc3F)CC[C@@H]21	none (no result: Glyco luc inh, RAD54 inh)
CN(C)c1ccc(Nc2ncnc3ccc(Br)cc23)cc1	MLL AF4-AF9 inh 26.1
COc1cc2nc(N(CCN(C)C)C(=O)c3ccc4ccccc4c3)sc2cc1OC	none (no result: RAD52 inh, Casp6 inh, MLL AF4-AF9 inh)
Cc1ccc(C=Nc2ccc(N(C)C)cc2)o1	MLL AF4-AF9 inh 58.5
O=C(O)/C(=C/c1ccco1)NC(=O)c1ccccc1	Casp6 inh 37.4
C[C@@H]1CCCCO[C@@H](CN(C)Cc2ccc(C(=O)O)cc2)[C@@H](C)CN([C@H](C)CO)C(=O)c2cc(NC(=O)c3ccncc3)ccc2O1	RAD52 inh 75.7 (no result: Glyco luc inh)
C#CCOCCOCCOCCNc1nc(N2CCN(C(=O)[C@H]([C@@H](C)CC)n3cc(CCCN=C(N)N)nn3)CC2)nc(N2CCN(C(=O)[C@H](Cc3ccc(O)cc3)n3cc(CCO)nn3)CC2)n1	MLL AF4-AF9 inh 30.9
CC(C)C(OC(=O)C1=Cc2ccccc2OC1)C(=O)NCC1CCCO1 (centres undefined)	Casp6 inh 47.3
Cc1c2c(cc3c1[nH]c1ccccc13)C=NCC2	RAD54 inh 58.4
CCCC(=O)N1CCC2(CC1)CN(C(=O)C1CC1)[C@@H](CO)c1[nH]c3cc(OC)ccc3c12	none (no result: Glyco luc inh, RAD54 inh)
C[C@@H]1CCCCO[C@@H](CN(C)Cc2ccc(C(=O)O)cc2)[C@H](C)CN([C@@H](C)CO)C(=O)c2cc(NC(=O)c3ccncc3)ccc2O1	RAD52 inh 104.4 (no result: Glyco luc inh)
O=C1/C(=C/c2cccs2)CCC/C1=C\c1cccs1	none
O=C1C(=Cc2cn(-c3ccccc3)nc2-c2ccc(OCc3ccc(Cl)cc3)cc2)SC(=S)N1CCS(=O)(=O)O	Casp6 inh 46.0
COc1ccc([N+](=O)[O-])cc1Nc1c2ccccc2nc2ccccc12	none
Cc1ccc(CN2C(=O)N/C(=C\c3cccn3-c3cccc(C(=O)O)c3)C2=O)cc1	Casp6 inh 60.3
CN(C)CC#Cc1ccc([C@@H]2[C@H](CO)N3CCCCN(CC4CC4)C[C@@H]23)cc1	RAD52 inh 58.5, MLL AF4-AF9 inh 27.4 (no result: Glyco luc inh)
Cc1nn(C)cc1NC(=O)C[C@H]1CC[C@@H]2[C@H](COc3ccc(NC(=O)Nc4cccc(Cl)c4)cc3C(=O)N2C)O1	none (no result: Glyco luc inh)
C[C@@H]1CCCCO[C@H](CN(C)S(=O)(=O)c2ccc(F)cc2)[C@@H](C)CN([C@@H](C)CO)C(=O)c2cc(NC(=O)Nc3cccc4ccccc34)ccc2O1	none (no result: Glyco luc inh)
COc1ccc(CN(C)C[C@@H]2OCCCC[C@@H](C)Oc3ccc(NS(=O)(=O)c4ccc(Cl)cc4)cc3C(=O)N([C@H](C)CO)C[C@H]2C)cc1	none (no result: Glyco luc inh)
C[C@H](CO)N1C[C@H](C)[C@H](CN(C)S(C)(=O)=O)Oc2c(NS(=O)(=O)c3ccc(Cl)cc3)cccc2C1=O	none (no result: Glyco luc inh)
COc1ccc(S(=O)(=O)Nc2ccc3c(c2)CC(=O)N([C@H](C)CO)C[C@H](C)[C@@H](CN(C)S(=O)(=O)c2ccc(C)cc2)O3)cc1	none (no result: Casp6 inh, Glyco luc inh)
COc1ccc(NC(=O)N(C)C[C@H]2Oc3ncc(-c4ccc(C#N)cc4)cc3C(=O)N([C@@H](C)CO)C[C@@H]2C)cc1	none (no result: Glyco luc inh)
Cc1ccc(/C=C2\SC(=S)N(CCC(=O)N3CCCCC3)C2=O)cc1	none
O=C([C@H]1[C@H](CO)[C@H]2Cn3c(cccc3=O)[C@H]2N1Cc1ccccc1)N1CCCCC1	none (no result: Casp6 inh, Glyco luc inh)
Cc1cc(C)nc(/N=C(\N)Nc2ccc(OCCC(C)C)cc2)n1	Glyco luc inh 47.9
CCOC(=O)c1cc(-c2ccc(N3CCOCC3)cc2)nn1-c1ccccc1C(=O)O	Casp6 inh 40.3
CN=c1scc(-c2ccccc2F)n1/N=C/c1ccc[nH]1	MLL AF4-AF9 inh 45.4 (no result: RAD54 inh)
N#C/C(=C/c1ccccc1[N+](=O)[O-])c1nc(C2CC2)cs1	MLL AF4-AF9 inh 25.8 (no result: RAD54 inh)
CCCCNC(=S)NCC(c1ccccc1)c1c[nH]c2ccccc12 (centres undefined)	none
CCOc1ncccc1C(=O)Nc1cc2c(cc1Br)OCCO2	Glyco luc inh 41.3

Screening data: PubChem, Broad Institute
